Measured values from PubChem BioAssay AID1817 (Sanford-Burnham Center for Chemical Genomics, 2009).
Among all 290,000 compounds or so, about 50 (0.02%) were called active.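 How the source made its calls: active means displacement of at least 50% at 20 µM, with a fluorescence ratio check between 0.3 and a set limit; inactive means the rest.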 The sample as a whole holds a higher share of actives than the screen did. Entries with a potency or affinity are not part of this list.

What follows are molecules tested against E3 ubiquitin-protein ligase SIAH1 (Homo sapiens) (UniProt Q8IUQ4) (assay: Siah-1 peptide-binding antagonists, primary screen, biochemical, fluorescence polarization, rhodamine-plectin, uHTS (AID 1817;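 further: plate controls were Siah plus tracer with DMSO for no effect and tracer alone without Siah for full effect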)). Details: Siah-1 / rhodamine-plectin peptide fluorescence polarization; at 20 µM; active compounds read high.
Chain of E3 ubiquitin-protein ligase SIAH1 (Homo sapiens) (Q8IUQ4 whole entry, looked up): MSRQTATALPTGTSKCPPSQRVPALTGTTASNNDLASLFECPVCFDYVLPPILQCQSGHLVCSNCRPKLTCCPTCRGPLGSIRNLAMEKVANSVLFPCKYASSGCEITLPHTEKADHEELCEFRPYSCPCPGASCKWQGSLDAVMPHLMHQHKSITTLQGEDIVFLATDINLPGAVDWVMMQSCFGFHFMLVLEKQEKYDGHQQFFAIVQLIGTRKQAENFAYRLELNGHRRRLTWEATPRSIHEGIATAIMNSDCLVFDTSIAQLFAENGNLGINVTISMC

displacement, active:
CN(C)C(=O)c1ccc2c(c1[N+](=O)[O-])C(=O)c1ccccc1C2=O 60.6%
COC(=O)c1ccc2c(c1O)C(=O)c1ccccc1C2=O 71.8%
CCO/C=C1/C(=O)N(Cc2ccccc2)C(=O)c2ccccc21 55.6%
O=C(NN1C(=O)C2CC=C(Cl)CC2C1=O)c1ccncc1 (stereo not given) 69.4%
O=C(COC(=O)c1ccc2c(c1[N+](=O)[O-])C(=O)c1ccccc1C2=O)NC1CC1 76.3%
Cc1c(C)n(C(=O)CSc2nc3ccccc3[nH]2)c2ccccc12 51%
CCOc1ccccc1-c1c2cc(O)c(=O)cc-2oc2cc(O)c(O)cc12 61.3%
Cc1ccsc1C=Nc1ccc(O)cc1 55.3%
CCOC(=O)C(C(=O)OCC)c1cc(Br)c2noc3c2c1C(=O)c1ccccc1-3 102%

displacement, inactive:
CC(C)COC(=O)c1ccc2c(c1O)C(=O)c1ccccc1C2=O 4.6%
O=C(NCc1ccc(F)cc1)c1cc(-c2cccs2)on1 3.6%
CCOC(=O)CNC(=S)N(Cc1cccs1)C1CCCC1 0.7%
CC(C)(C)c1ccc(C(CC(=O)O)NC(=O)Cc2ccc(Cl)cc2)cc1 (stereo not given) -2.3%
COC(=O)c1cc2ccccc2oc1=O -2.6%
CCN(CC)C(=O)c1ccc2c(c1[N+](=O)[O-])C(=O)c1ccccc1C2=O 34.3%
Oc1ccccc1/C=N/NC(=S)NC1CC2CC1C1C=CCC21 (stereo not given) 2.4%
O=c1cc2oc3cc(O)c(O)cc3c(-c3ccccc3[N+](=O)[O-])c-2cc1O 48.7%
O=C(Nc1ccc(Br)cc1)c1ccc(N2C(=O)C3CC=C(Cl)CC3C2=O)cc1 (stereo not given) -0.2%
Cc1ccccc1Nc1nc(-c2sc(NC(=O)c3ccccc3)nc2C)cs1 -5.4%
COc1ccc(OCCn2c(N)nc3ccccc32)cc1 3.4%
CCc1nnc(NC(=O)c2ccc(COc3ccccc3Cl)o2)s1 5.6%
C/C(=N\NC(=O)c1c(Cl)cnn1C)c1cccc(NC(=O)COc2ccccc2)c1 0.3%
Cc1nc(NC(=S)NC(=O)c2cncc(Br)c2)ccc1Br -7%
C=CCc1cccc2cc(C(=O)Nc3ccc(F)cc3)c(=O)oc12 5.1%
O=S(=O)(c1ccc(Cl)cc1)N1CCN(C2CCN(Cc3ccccc3)CC2)CC1 3%
Cc1sc2cc(-c3cccc([N+](=O)[O-])c3)c(-c3cccc([N+](=O)[O-])c3)c[n+]2c1C 5.1%
COCCNC(=O)CSc1nc2cc(OC)c(OC)cc2c(=O)n1Cc1ccc(OC)cc1 0.2%
Nc1c(O)ccc2c1C(=O)c1ccccc1C2=O 14.9%
CCOC(=O)N1CCN(c2cc(NCCC(=O)O)c3c4c(onc24)-c2ccccc2C3=O)CC1 16.7%
Oc1ccc(Cl)cc1N=Nc1ccccc1 12.6%
O=C(CN1C(=O)N/C(=C\c2ccccc2OCc2ccc(C(=O)O)cc2)C1=O)Nc1ccccc1F 10.4%
COc1ccc(CCC(=O)Nc2ccc(S(=O)(=O)N3CCOCC3)cc2)cc1 1.9%
COCCn1c(C)c(C(=O)O)sc1=S 2.3%
CC(C)(C)c1nnc(N/N=C/c2ccc(Br)cc2)n(N)c1=O 7.3%
Cc1ccc(S(=O)(=O)N2CCN(C(=O)c3cccs3)CC2)cc1C -2%
CC(NC(=O)C(=O)c1cn(CC(=O)N2CCOCC2)c2ccccc12)c1ccccc1 (stereo not given) 1.9%
CSc1ccc(/C=C/C(=O)N2CCCN(C)CC2)cc1 4%
O=C(CNC(=O)c1ccccc1F)NC1CCN(Cc2ccccc2)CC1 -3.7%
Cc1ccc(N=Cc2sccc2C)cc1C 1.9%
Cc1cc(NS(=O)(=O)c2ccc(NC(=O)C(C)Oc3cc(C)c(Cl)c(C)c3)cc2)no1 (stereo not given) 0.9%
COCCCNc1oc(-c2ccccc2Cl)nc1C#N -5.3%
O=c1[nH]c(-c2ccc3c(c2)OCO3)nc2c1sc(=S)n2-c1ccccc1 1.9%
Nc1c(C(=O)NCc2ccco2)c2nc3ccccc3nc2n1CCc1ccc(F)cc1 2.1%
O=C(NCc1ccccc1)c1cc(-c2cccs2)on1 -1.2%
COc1cccc(C(C(=O)NC2CCCCC2)N(C(=O)c2cccs2)c2ccc3c(c2)OCO3)c1 (stereo not given) -1%
CCOC(=O)N/N=C\c1ccc(OC(=O)c2ccc3c(c2)OCO3)cc1 1.3%
O=c1cc(-c2ccccc2)[nH]n1-c1ccc([N+](=O)[O-])cc1 -0.2%
NS(=O)(=O)c1ccc(NC(=O)c2ccc(-c3ccccc3)cc2)cc1 42.1%
O=C(Nc1ccc(Nc2ccncc2)cc1)c1ccc(Nc2ccnc3ccc([N+](=O)[O-])cc23)cc1[N+](=O)[O-] 17.2%
CC12CCC(C(=O)NCc3ccco3)(OC1=O)C2(C)C (stereo not given) 1.5%
COc1ccc(C(=O)N2CCC(O)(c3ccc(Cl)cc3)CC2)cc1OC -8.7%
CCOC(=O)C1(S(=O)(=O)c2ccc(Cl)cc2)CCN(Cc2ccc(C)cc2)CC1 -0.2%
Oc1ccccc1/C=N/Nc1cccc2cccnc12 -2.4%
OCCNC(=S)Nc1ccc2nsnc2c1 -1.1%
Cc1cccc(N2CCN(C(=O)c3ccc(NC(=O)C4CCCO4)cc3)CC2C)c1 (stereo not given) 1.8%
O=C(COC(=O)c1ccc2c(c1Cl)C(=O)c1ccccc1C2=O)NC1CC1 -3.3%
Cc1ccc(S(=O)(=O)N2CCN(c3cccc(C)c3)CC2)cc1 12.1%
COc1cccc(C(=O)N2CCN(Cc3ccccc3Br)CC2)c1 3.1%
Cc1ccc(NC(=O)CCC(=O)OCc2ccc(Br)cc2)cc1 1.1%
Cn1c(Cl)c(/C=N/OC(=O)c2ccccc2Cl)c2ccccc21 -1.7%
COc1cc(OC)c(-c2c3cc(O)c(=O)cc-3oc3cc(O)c(O)cc23)cc1OC 48%
COc1cc(OC)c(OC)cc1CN1CCCC(C(=O)c2sccc2C)C1 (stereo not given) -6.6%
O=C(O)Cn1c(=S)sc2ccccc21 -2.4%
O=[N+]([O-])c1cc(Br)c(O)c(C=Nc2ccc(N3CCOCC3)cc2)c1 41.8%
Cc1nn(C)c(Oc2cccc(C(F)(F)F)c2)c1C=O -3.5%
Cc1nc(N)sc1-c1csc(Nc2ccccc2)n1 3.2%
CC(=O)c1ccc(NC(=O)CCNS(=O)(=O)c2ccccc2F)cc1 -1.6%
CCOC(=O)c1sc(=S)n(CC)c1N -0.9%
O=C(Cn1cnc2c(cnn2-c2ccccc2)c1=O)N1CCN(c2ccc(F)cc2)CC1 0.6%
COc1cc(NS(=O)(=O)c2ccc(NC(=O)/C(=C/c3ccccc3Cl)NC(=O)c3ccccc3)cc2)nc(OC)n1 13.9%
COc1ccc(-c2nc(CN3CCN(Cc4cccc(F)c4)CC3)c(C)o2)cc1 13.6%
COc1ccc(-c2nc3c4ccccc4ccn3c2CN2CCOCC2)cc1OC 13.8%
C=CCNC(=S)Nc1ccc2nc(C)c(C)nc2c1 3.4%
O=C(NC(=S)Nc1ccc(S(=O)(=O)Nc2nccs2)cc1)c1ccccc1 -2.4%
CN(CCOc1ccccc1)S(=O)(=O)c1ccc2oc3ccccc3c2c1 2.8%
CCCCCCOc1ccc(N2C(=O)CC(N3CCN(CCN=CC4=C(O)CC(C)(C)CC4=O)CC3)C2=O)cc1 (stereo not given) 1.8%
Cc1ccc(-c2nnc(SCC(=O)NC(=O)Nc3ccc(C)cc3C)n2N)cc1 5.1%
CC(C)(C)c1ccc(C(CC(=O)O)NC(=O)Cc2ccccc2)cc1 (stereo not given) 1.2%
CCOC(=O)CN1C(=O)CN(c2ccc(C)cc2)C1=O 5.5%
Cc1ccc(C(=O)Nc2ccc(Oc3ccc(C(=O)O)c(C(=O)O)c3)cc2)cc1C -3%
COc1cccc(CNC(=O)C2CCCN(S(=O)(=O)c3c(C)n[nH]c3C)C2)c1 (stereo not given) -0.6%
O=c1[nH]n(-c2ccccc2)c(=O)c2ccccc12 0%
Cc1c(C)n(C(=O)CSc2ncn[nH]2)c2ccccc12 -4.9%
CCOC(=O)c1nn(-c2cccc(OC)c2)c2nc(CC)c(C#N)c(=O)n12 12.2%
Cc1cccc(C(=O)NNC(=O)c2ccc(S(=O)(=O)N3CCOCC3)cc2)c1 -3.9%
COc1ccc(CCn2c(N)c(C(=O)NCc3ccco3)c3nc4ccccc4nc32)cc1OC -1.3%
CCCc1nnc(NC(=O)C2CC(=O)N(CCc3ccc(F)cc3)C2)s1 (stereo not given) 24.3%
COC(=O)CCSc1nc(N2CCOCC2)c2c(c1C#N)CC(C)(C)OC2 1.2%
CCCN1C(=O)/C(=C/c2c(NCCCOCC)nc3c(C)cccn3c2=O)SC1=S -2.4%
C1CC2CN(c3nc4nonc4nc3N3CCSCC3)CCN2C1 (stereo not given) 1.1%
